PubChem BioAssay (NCATS)
Inconclusive results are not listed. Calls of active or inactive are those of the source. The call rests on the fitted dose curve.

assay: A High-Content qHTS Against Drug Library for the Identification of Small Molecules that Inhibit DYT1 Early Onset Primary Dystonia-Associated Cell Pathology (AID 1645839); settings: HEK293 Flp-In EGFP-delE TorsinA, punctate imaging, 48 h; series mostly up to 46.1 µM; % pathology change, negative = correction: at the top concentration
Source text: Nicole Calakos M.D., Ph.D.
Duke University School of Medicine, Durham, NC
In DYT1 dystonia due to delGAG in the TOR1A gene, there is a robust and widely replicated finding of TorsinA protein mislocalization caused when the mutant protein is in excess of the wildtype protein (1-7). Stable HEK293 cell lines were created that replicate this phenomenon. Inducible expression of an EGFP-hu delE TorsinA encoding cDNA causes pronounced punctate cellular distribution. […] This phenotypic difference in EGFP-huTorsinA fusion protein distribution serves as an indicator of cell pathology. […] RNAi screen results with the assay were validated in DYT1 patient cell phenotypes, intersected with a known dystonia gene, and led to discovery of new human genetic dystonia associations.
The bioassay described herein is a high-content image screen with two readouts. The "%pathology" readout is the primary qHTS data channel, while the "cellcount" is the counterscreen qHTS channel. Desired active compounds are those that show inhibition in %pathology channel but no activity or minimal toxicity in cellcount readout.
1. Kustedjo, K., Bracey, M.H., and Cravatt, B.F. (2000). […] J. Biol. Chem. 275, 27933 - 27939.
2. Bragg, D.C., Kaufman, C.A., Kock, N., and Breakefield, X.O. (2004). Inhibition of N-linked glycosylation prevents inclusion formation by the dystonia-related mutant form of torsinA. Mol. Cell. Neurosci. 27, 417 - 426.
3. Gonzalez-Alegre, P., and Paulson, H.L. (2004). Aberrant Cellular Behavior of Mutant TorsinA Implicates Nuclear Envelope Dysfunction in DYT1 Dystonia. J. Neurosci. 24, 2593 - 2601.
4. Goodchild, R.E., and Dauer, W.T. (2004). Mislocalization to the nuclear envelope: an effect of the dystonia-causing torsinA mutation. Proc. Natl. Acad. Sci. U. S. A. 101, 847 - 852.
5. Kock, N., Allchorne, A.J., Sena-Esteves, M., Woolf, C.J., and Breakefield, X.O. (2006). RNAi blocks DYT1 mutant torsinA inclusions in neurons. Neurosci. Lett. 395, 201 - 205.
6. Hewett, J.W., Nery, F.C., Niland, B., Ge, P., Tan, P., Hadwiger, P., Tannous, B.A., Sah, D.W.Y., and Breakefield, X.O. (2008). siRNA knock-down of mutant torsinA restores processing through secretory pathway in DYT1 dystonia cells. Hum. Mol. Genet. 17, 1436 - 1445.
7. Calakos, N., Patel, V.D., Gottron, M., Wang, G., Tran-Viet, K.N., Brewington, D., Beyer, J.L., Steffens, D.C., Krishnan, R.R., and Zuchner, S. (2010). Functional evidence implicating a novel TOR1A mutation in idiopathic, late-onset focal dystonia. J. Med. Genet. 47, 646 - 650.
8. Rittiner* JE, Caffall* ZF, Hernandez-Martinez R, Sanderson SM, Pearson JL, Tsukayama KK, Liu AY, Xiao C, Tracy S, Shipman MK, Hickey P, Johnson J, Scott B, Stacy M, Saunders-Pullman R, Bressman S, Simonyan K, Sharma N, Ozelius LJ, Cirulli ET, Calakos N. Functional Genomic Analyses of Mendelian and Sporadic Disease Identify Impaired eIF2alpha Signaling as a Generalizable Mechanism for Dystonia. Neuron. 2016 Dec 21;92(6):1238-1251. doi: 10.1016/j.neuron.2016.11.012. Epub 2016 Dec 8. PMID: 27939583; PMCID: PMC5320521.
High-content, High-throughput Drug Screening Assay
The TorsinA mislocalization assay was modified from the previously published assay to accommodate compound testing in 1536 well format.1 Briefly, Flp-In T-REx 293 cells from Invitrogen in which a single copy of a cDNA is recombined into a specific genomic locus was used to create tetracycline-inducible expression of cDNA encoding either EGFP-hTOR1A (WT) or EGFP-delE hTOR1A (DYT1). WT and DYT1 cells were diluted to a concentration of 2 x 10^5 cells/mL in reduced serum media (DMEM High Glucose containing 1% tetracycline-tested FBS, 2 mM L-Glutamine, and 1% Penicillin/Streptomycin). 4 µl of WT cells and 4 µl of DTY1 cells were added to column 1 and columns 2-48, respectively, of a poly-D-lysine-coated, low base, black, clear bottom 1536 well plate (Corning, Corning, NY) using the BioRAPTR FRD Microfluidic Workstation (Beckman Coulter, Indianapolis, IN). The final cell number was 800 cells/well. […]
Potency means the concentration at half of the fitted maximal effect.

| SMILES | % pathology change, negative = correction | Potency |
| --- | --- | --- |
| C[C@H]1[C@H](NC(=O)/C(=N/OC(C)(C)C(=O)O)c2csc(N)n2)C(=O)N1S(=O)(=O)O (stereo in doubt) | 0.516% (inactive) |  |
| CC(=O)Oc1ccc2c(c1)CC[C@@H]1[C@@H]2CC[C@]2(C)[C@@H](O)CC[C@@H]12 | -25.9% (inactive) |  |
| CCN1CCC[C@H]1CNC(=O)c1c(OC)ccc(Br)c1OC | 4.46% (inactive) |  |
| CCCCOc1ccc(C(=O)CCN2CCCCC2)cc1 |  | 10 µM (active) |
| CN1CCN(C(c2ccccc2)c2ccccc2)CC1 | -4.68% (inactive) |  |
| CCCCCCCCCCCCCCCCCC(=O)OCC(O)CO (stereo not given) | 3.4% (inactive) |  |
| C[C@]12CC[C@H]3[C@@H](CCC4=CC(=O)CC[C@@]43C)[C@@H]1CC[C@@H]2C(=O)CO | 12.1% (inactive) |  |
| C=C1C[C@H]2[C@@H]3C=C(C)C4=CC(=O)CC[C@]4(C)[C@H]3CC[C@]2(C)[C@@]1(OC(C)=O)C(C)=O | 1.9% (inactive) |  |
| N[C@H](Cc1c[nH]c2ccccc12)C(=O)O | -8.7% (inactive) |  |
| CCCCS(=O)(=O)N[C@@H](Cc1ccc(OCCCCC2CCNCC2)cc1)C(=O)O | -5.23% (inactive) |  |
| CC(=O)Oc1ccc(C(c2ccc(OC(C)=O)cc2)c2ccccn2)cc1 | 1.92% (inactive) |  |
| CN=C(NC#N)NCCSCc1csc(N=C(N)N)n1 | 10% (inactive) |  |
| C[C@]12CC[C@@H]3c4ccc(O)cc4CC[C@H]3[C@@H]1C[C@@H](O)[C@@H]2O | -13.1% (inactive) |  |
| CN(C)CC/C=C1/c2ccccc2COc2ccc(CC(=O)O)cc21 | 10.8% (inactive) |  |
| C[C@]12C=CC(=O)C=C1[C@@H](F)C[C@@H]1[C@@H]2[C@@H](O)C[C@@]2(C)[C@H]1CC[C@]2(O)C(=O)CO | 17.5% (inactive) |  |
| CC(=O)OCC(=O)[C@@]1(O)CC[C@H]2[C@@H]3CCC4=CC(=O)C=C[C@]4(C)[C@H]3[C@@H](O)C[C@@]21C | -9.67% (inactive) |  |
| OC[C@@H](O)[C@@H](O[C@@H]1O[C@H](CO)[C@H](O)[C@H](O)[C@H]1O)[C@H](O)[C@@H](O)CO | 7.65% (inactive) |  |
| CC(C)NC[C@@H](O)COc1cccc2ccccc12 | -24.3% (inactive) |  |
| NCCC(O)(P(=O)(O)O)P(=O)(O)O | 3.63% (inactive) |  |
| Cc1nc2n(c(=O)c1CCN1CCC(c3noc4cc(F)ccc34)CC1)CCC[C@H]2O | 2.21% [at 19.1 µM] (inactive) |  |

| SMILES | % pathology change, negative = correction | Potency |
| --- | --- | --- |
| Cc1cccn2c(=O)c(-c3nnn[nH]3)cnc12 | -1.54% [at 19.1 µM] (inactive) |  |
| CCOc1ccc2nc3cc(N)ccc3c(N)c2c1 | 0.465% (inactive) |  |
| COc1cc2c(cc1OC)C(C(C(=O)N(CCc1ccc(OC)c(OC)c1OC)CCc1ccc(OC)c(OC)c1OC)c1ccccc1)=NCC2 (stereo not given) | -26.8% (inactive) |  |
| CC(C)(CO)[C@@H](O)C(=O)NCCCO | -4.84% (inactive) |  |
| N[C@@H](CCC(=O)N[C@@H](CS)C(=O)NCC(=O)O)C(=O)O | 15.3% [at 19.1 µM] (inactive) |  |
| COc1cc(C(=S)N2CCOCC2)cc(OC)c1OC | 1.66% (inactive) |  |
| CC(C)COC(=O)c1ccc(N)cc1 | -13.1% (inactive) |  |
| C[C@@H]1C[C@H]2[C@@H]3CCC4=CC(=O)C=C[C@]4(C)[C@@]3(F)[C@@H](O)C[C@]2(C)[C@H]1C(=O)CO | 3.98% (inactive) |  |
| NC(=O)c1cc[n+](CC2=C(C(=O)[O-])N3C(=O)[C@@H](NC(=O)Cc4cccs4)[C@H]3SC2)cc1 | -1.9% (inactive) |  |
| CCCCc1nc(Cl)c(CO)n1Cc1ccc(-c2ccccc2-c2nn[nH]n2)cc1 | 8.89% (inactive) |  |
| Cc1cccc(C)c1NC(=O)CN1CCN(CCCC(c2ccc(F)cc2)c2ccc(F)cc2)CC1 | 10.2% (inactive) |  |
| C=CCc1ccc(O)c(OC)c1 | -27.7% (inactive) |  |
| CNC(=O)CN(CCN(CCN(CC(=O)[O-])CC(=O)NC)CC(=O)[O-])CC(=O)[O-].O.[Gd+3] | -13.6% (inactive) |  |
| CCCC(=O)Nc1ccc(OCC(O)CNC(C)C)c(C(C)=O)c1 (stereo not given) | 1.55% (inactive) |  |
| COc1cc2c(cc1OC)C(=O)C(CC1CCN(Cc3ccccc3)CC1)C2 (stereo not given) |  | 12.6 µM (active) |
| COc1ccc(C2C(=O)c3ccccc3C2=O)cc1 | -0.353% (inactive) |  |
| O=C(Nc1ccc(Cl)c(Cl)c1)C1CC1 | -5.3% (inactive) |  |
| CCCSS/C(CCO)=C(\C)N(C=O)Cc1cnc(C)nc1N | 13.2% (inactive) |  |
| COc1cc(-c2ccc(=O)[nH]n2)ccc1OC(F)F | 0.108% (inactive) |  |
| C[C@H](CCC(=O)O)[C@H]1CC[C@H]2[C@@H]3C(=O)C[C@@H]4CC(=O)CC[C@]4(C)[C@H]3CC(=O)[C@]12C | 5.71% (inactive) |  |
